Compound activity (PubChem)
Only some compounds are listed: those with a hit (about 0.76% of all), similar ones and a draw of the others.
Rv3671c protease – inhibitors of M. tuberculosis serine protease Rv3671c | inhibition, % at 5.96 µM | 320,000 compounds, 0.048% hits | P9WHR9; in the data active = inhibition above about 38%;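 note: extracellular domain of Rv3671c used as enzyme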
Target sequence (P9WHR9 whole entry, looked up, the tested form may be a part): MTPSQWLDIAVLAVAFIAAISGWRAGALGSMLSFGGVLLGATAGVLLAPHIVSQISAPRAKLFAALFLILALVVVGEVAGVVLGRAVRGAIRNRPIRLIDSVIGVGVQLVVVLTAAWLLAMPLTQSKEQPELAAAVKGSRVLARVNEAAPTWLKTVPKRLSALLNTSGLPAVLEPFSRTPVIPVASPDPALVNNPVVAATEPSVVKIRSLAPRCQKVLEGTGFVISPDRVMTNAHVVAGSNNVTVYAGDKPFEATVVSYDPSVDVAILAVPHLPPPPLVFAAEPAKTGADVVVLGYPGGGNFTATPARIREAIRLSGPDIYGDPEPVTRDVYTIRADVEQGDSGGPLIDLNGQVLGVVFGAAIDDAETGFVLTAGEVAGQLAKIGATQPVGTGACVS
PrP UTR inh – inhibition of PrP 5' UTR reporter expression | cell-based PrP 5' UTR mRNA reporter, plate reader | inhibition, % (concentration not given with the values) | 340,000 compounds, 0.35% hits | AID 488862; in the data active = inhibition above about 52%
Vc quorum ag – quorum light induction in luxS cqsA deficient V. cholerae | V. cholerae BH1578 lux reporter, luminescence, 6 h | activation, % at 18.7 µM | 350,000 compounds, 0.16% hits; in the data active = activation mostly above about 9.7%, no sharp cut-off; inconclusive = no clear call, values can overlap the other calls; inactive = mostly below about 3.7%
Mtb betalactam – beta-lactam sensitization of Mtb H37Rv; M. tuberculosis H37Rv growth with meropenem, percent inhibition; inhibition, % at 25 µM; 330,000 compounds, 0.27% hits; call rule not given here;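 note: growth measured after seven days incubation then overnight dye step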
FadD28 binding – M. tuberculosis FadD28 bisubstrate binding inhibition. FadD28 bisubstrate probe binding, fluorescence polarization. inhibition, % at 12.5 µM. 360,000 compounds, 0.22% hits. AID 588549; in the data active = inhibition above about 8.5%, passing the limit was not always enough; inconclusive = no clear call, values can overlap the other calls
UGM FP inh – Mtb UDP-galactopyranose mutase inhibition | inhibition, % at 10 µM | purified UGM, fluorescence polarization probe displacement | 320,000 compounds, 0.06% hits | P9WIQ1; in the data active = inhibition above about 10%, passing the limit was not always enough; inconclusive = no clear call, values can overlap the other calls
PrP 5UTR single – prion 5' UTR mRNA inhibition, cherry-pick retest. 1,100 compounds, 48% hits. cell-based prion protein 5' UTR reporter, plate reader. shares compounds with PrP UTR inh. inhibition, % at 2.5 µM; in the data active = inhibition above about 54%; inconclusive = no clear call, values can overlap the other calls
Each line names hits and unclear results; the compound was inactive in the other large screens (follow-up assays come after a bar, where shown); ! = a repeat was not active.

CCN(CCO)c1ccc(N=Nc2cc(C)[nH]n2)cc1	PrP UTR inh 61 | PrP 5UTR single 62
COC(=O)C1CCN(c2cc(=O)n(-c3ccc(OC)cc3)c(=O)[nH]2)CC1	PrP UTR inh 68 | PrP 5UTR single inactive
COc1cc(OC)cc(C(=O)N2CCN(Cc3ccccc3Br)CC2)c1	PrP UTR inh 85 | PrP 5UTR single inactive
CN(C)c1ccc(C=c2c3ccccc3n3c2c2c([n+]3C)CCCC2)cc1	none (no result: Rv3671c protease, Vc quorum ag, Mtb betalactam, UGM FP inh)
CC(C)(C)OC(=O)NC(CO)c1cn([C@@H](Cc2cc3ccccc3[nH]2)C(=O)N2CCN(C(=O)OC(C)(C)C)CC2)nn1 (stereo partly drawn)	none
Cc1ccccc1NC(=O)Cc1nc(COC(=O)CSc2ccc(F)cc2)cs1	none (no result: Rv3671c protease, PrP UTR inh, Mtb betalactam, UGM FP inh)
O=C(O)CCCc1ccc2c(c1)CCc1ccccc1-2	PrP UTR inh 65 | PrP 5UTR single 75
O=C(O)c1ccc(N/N=C/c2ccc(-c3cc(Cl)ccc3Cl)o2)cc1	none
COc1cccc(CNC(=O)COC(=O)c2cc([N+](=O)[O-])ccc2N2CCCC2)c1	PrP UTR inh 84 | PrP 5UTR single inactive
CCCCN=C(C)C1=C(O)CSC1=O	PrP UTR inh 78 | PrP 5UTR single inactive
O=C1C2C3C=CC(C3)C2C(=O)N1CCN1CCN(S(=O)(=O)/C=C/c2ccccc2)CC1 (stereo not drawn)	none
CN(C)C=Nc1nc2ccccc2nc1N1CCCC1	PrP UTR inh 54 | PrP 5UTR single inactive
CN(C)c1ccc(Nc2nc(N)c3ccccc3n2)cc1	PrP UTR inh 77 | PrP 5UTR single 62
CCN(CC)CCCNC(=O)c1[nH]c2ccccc2c1Sc1ccc(Cl)cc1	none (no result: FadD28 binding)
CC(=O)O[C@H]1C(=O)[C@@]2(C)[C@H]([C@H](OC(=O)c3ccccc3)[C@]3(O)C[C@H](OC(=O)[C@H](O)C(NC(=O)c4ccccc4)c4ccccc4)C(C)=C1C3(C)C)[C@]1(OC(C)=O)CO[C@@H]1C[C@@H]2O (stereo partly drawn)	PrP UTR inh 70 | PrP 5UTR single 88
O=C(O)c1cscc1-c1cccc2ccccc12	none (no result: Rv3671c protease, PrP UTR inh, Mtb betalactam, UGM FP inh)
Cc1ccc(C(=O)NCCc2ccccc2)cc1	PrP UTR inh 59 | PrP 5UTR single 64
C=CCN(CC=C)S(=O)(=O)c1ccc(NC(=S)NC(=O)/C=C/c2ccccc2)cc1	PrP UTR inh 59 | PrP 5UTR single inactive
CC(C)c1ccc(NC(=O)Cn2c(=O)oc3ccccc32)cc1	none (no result: PrP UTR inh)
CC(=O)C[C@H](O)CC(=O)[C@@H]1OC(=O)CCCCCc2ccccc21	PrP UTR inh 90 | PrP 5UTR single inactive
COC(=O)C1=CO[C@@H](O[C@@H]2O[C@H](CO)[C@@H](O)[C@H](O)[C@H]2O)C2C1C=C[C@@]2(O)CO (stereo partly drawn)	PrP UTR inh 76 | PrP 5UTR single inactive
COc1ccc(C)cc1S(=O)(=O)NC1CC1	none
Nc1nc(F)nc2c1ncn2[C@@H]1O[C@H](CO)[C@@H](O)[C@H]1O	PrP UTR inh 94 | PrP 5UTR single 94
O=C(c1ccc(F)cc1)N1CCOCC1	PrP UTR inh 69 | PrP 5UTR single inactive
O=C(NCc1ccc(Cl)cc1)C1CCN(c2nnc(N3CCCC3=O)s2)CC1	none
O=C(c1ccccc1)N1CCSc2sccc2C1=O	PrP UTR inh 58 (no result: Rv3671c protease, Mtb betalactam, UGM FP inh) | PrP 5UTR single inactive
COc1cc(CC(=O)N(c2ccccc2)c2nc(C)cs2)cc(OC)c1OC	PrP UTR inh 61 | PrP 5UTR single inactive
CC(C)c1nnc(NC(=O)CSc2nnc(NC(=O)c3c(F)cccc3F)s2)s1	PrP UTR inh 79 | PrP 5UTR single inactive
O=C(CN1C(=O)CCSc2ccccc21)NC1CCCCC1	none
NC1=C(Cl)C(=O)c2ccccc2C1=O	none (no result: Rv3671c protease, Mtb betalactam, UGM FP inh)
CC1CCc2sc(C(=O)N/N=C/c3ccc([N+](=O)[O-])cc3)cc2C1 (stereo not drawn)	none
CC1CCCN(C(=O)CNS(=O)(=O)c2cccs2)C1 (stereo not drawn)	none
Cc1ccc(NC(=Nc2ccc(Br)cc2)N2CCOCC2)cc1C	none
Cc1cccc(C)c1OCc1nnc(SCC(=O)Nc2ccc(N3CCOCC3)cc2)o1	none (no result: FadD28 binding)
COc1ccc(C2CC(=O)Oc3cc(O)cc(O)c32)cc1 (stereo not drawn)	none
COc1ccc(-c2cc3c(nn2)-c2ccccc2C3=O)cc1	PrP UTR inh 63 | PrP 5UTR single inconclusive
CC[C@]12c3[nH]c4cc(CCC(=O)N(C)C)ccc4c3CCN1C(=O)[C@@H](CC(=O)NCCc1ccccn1)C[C@@H]2C(=O)N1CCN(C(=O)c2ccco2)CC1	none (no result: Rv3671c protease, Mtb betalactam, UGM FP inh)
Cc1ccc(C(=O)NCCCn2ccnc2)o1	PrP UTR inh 73 | PrP 5UTR single inactive
CC(=O)NC(C)(c1ccccc1)c1nc(-c2ccc(N(C)C)cc2)cs1 (stereo not drawn)	none (no result: Rv3671c protease, PrP UTR inh, Mtb betalactam, UGM FP inh)
CCN(CC)S(=O)(=O)c1ccc(N2CCOCC2)c(NC(=O)CN2C(=O)NC3(CCCC3)C2=O)c1	none (no result: Rv3671c protease, Mtb betalactam, UGM FP inh)
O=C(NC1=NCCS1)C1COc2ccccc2O1 (stereo not drawn)	PrP UTR inh 72 | PrP 5UTR single 77
CN(C)CC(C)(C)CNS(=O)(=O)c1ccc(OC(F)(F)F)cc1	PrP UTR inh 59 | PrP 5UTR single inactive
COc1ccc(/C=C/CN2CCN(Cc3ccccc3)C(CCO)C2)cc1 (stereo not drawn)	PrP UTR inh 76 | PrP 5UTR single inactive
Cc1cccc([N+](=O)[O-])c1NC(=O)COC(=O)c1nc2nccc(C)n2n1	none
COC(=O)c1c(N)sc(C(=O)NCCc2ccccc2)c1C	PrP UTR inh 70, UGM FP inh inconclusive (no result: Rv3671c protease) | PrP 5UTR single 64
CN(C(=O)c1ccccc1C(=O)OCC(=O)NCc1cccs1)C1CCCCC1	PrP UTR inh 55 | PrP 5UTR single inactive
Cc1ccc(C(=O)Nc2ccc3c(c2)OCCO3)c(C)c1	PrP UTR inh 71 | PrP 5UTR single inconclusive
Cc1ccc(-n2nnc(-c3nccs3)n2)cc1	PrP UTR inh 77 | PrP 5UTR single 62
COc1ccc(CCNC(=O)c2ccc3c(c2)OCCO3)cc1	none
COc1ccc(NC(=O)Cn2c(=O)n(CC3CCCO3)c(=O)c3cc(OC)c(OC)cc32)cc1OC (stereo not drawn)	PrP UTR inh 58 | PrP 5UTR single inactive
Cc1ccc(CN2CCC[C@]3(N[C@H](c4ccc(C(F)(F)F)cc4)[C@@H]4C(=O)N(Cc5ccccc5)C(=O)[C@@H]43)C2=O)cc1	none (no result: Rv3671c protease, PrP UTR inh, Mtb betalactam, UGM FP inh)
Cc1cc(C)c([N+](=O)[O-])cc1NCC(=O)N1CCN(c2ccccc2)CC1	none
CCN(CC)Cc1cc(C(=O)O)c(-c2ccccc2)o1	none
CC(=O)OCC(=O)[C@@]1(O)CC[C@H]2[C@@H]3CCC4=CC(=O)CC[C@]4(C)[C@H]3[C@@H](O)C[C@@]21C	PrP UTR inh 65! | PrP 5UTR single inactive
CCN(CC)S(=O)(=O)c1ccc(C(=O)O)cc1	PrP UTR inh 80 | PrP 5UTR single inactive
Cc1ccc(C23CC4CC(CC(C(N)=O)(C4)C2)C3)cc1	none
